Active and inactive are the calls of the source.

We go through 15 compounds from PubChem BioAssay.

Experiment [1] concerns PRMT1 (protein arginine N-methyltransferase 1). The experiment can be described thus: PRMT1 binders on small-molecule microarrays, primary screen, biochemical, small-molecule microarray, 635 nm fluorescence (AID 1088).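 Also: binding of Prmt1 protein to compounds spotted on small-molecule microarray slides.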 The note with it: small-molecule microarray binding, higher = more signal.
Experiment [2] can be described thus: yeast growth modulation, basal conditions, primary screen, YJM789 clinical isolate, OD600, 24 h (AID 1089).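 Also: growth of clinical yeast isolate S. cerevisiae YJM 789 seeded 1000 cells per well; test concentration not given here.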 The conditions noted are these: S. cerevisiae YJM789 growth, higher = more signal, called active from +8 up or from −8 down.
The nature of experiment [3]: fission yeast growth modulation, primary screen, strain 972, OD600, 24 h, no modulator (AID 1090).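 Also: basal condition with compound alone and no growth modifier present; test concentration not given here.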 The conditions noted are these: S. pombe 972 growth, higher = more signal, called active from +8 up or from −8 down.
Experiment [4] can be described thus: S. cerevisiae growth modulation with rapamycin, primary screen, strain BY4716, OD600, 96 h (AID 1091). Also: test concentration not given here. The conditions noted are these: higher = more signal, called active from +8 up or from −8 down.
Experiment [5] concerns the target Torsin-1A-interacting protein 2 (Homo sapiens) (UniProt Q8NFQ8). In words: LULL1 binders on small-molecule microarray, primary screen, cell lysate, human LULL1 lysate, 635/667 nm fluorescence (AID 1092).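 Also: probe is lysate of COS7 cells overexpressing human LULL1; score merges per-feature 667 nm fluorescence with signal-to-noise.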 The note with it: hLULL1 lysate binding, 635 nm fluorescence, higher = more signal.
Experiment [6] can be described thus: E. coli growth modulation, two-sided OD650, primary screen, E. coli filamentation project, strain DRC41, 24 h (AID 1093).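 Also: MC1000 strain lacking acrAB efflux and sulA so SOS filamentation is blocked; test concentration not given here.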 The note with it: OD650, 24 h, higher = more signal, called active from +8 up or from −8 down.
A short description of experiment [7]: small-molecule microarray binders of probe aLefty2, primary screen, biochemical, biotinylated probe, 635/667 nm fluorescence (AID 1094).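 Also: score merges spot fluorescence near 667 nm with spot signal-to-noise ratio.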 The note with it: higher = more signal.
For experiment [8], the system named is Noggin (protein binding on small-molecule microarray). In words: Noggin binders on small-molecule microarray, primary screen, biochemical, 635/667 nm fluorescence (AID 1095).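 Also: score merges 667 nm feature fluorescence with signal to noise over triplicate slides.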 The note with it: 635 nm fluorescence, higher = more signal.
The target in experiment [9] is Neurogenic locus notch homolog protein 3 (Homo sapiens) (UniProt Q9UM47). The experiment can be described thus: NOTCH3 binders on small-molecule microarray, primary screen, biochemical, 635/667 nm fluorescence (AID 1096). The note with it: NOTCH3 binding, 635 nm fluorescence, higher = more signal.
Neurogenic locus notch homolog protein 3 (Homo sapiens), sequence (Q9UM47 whole entry, looked up): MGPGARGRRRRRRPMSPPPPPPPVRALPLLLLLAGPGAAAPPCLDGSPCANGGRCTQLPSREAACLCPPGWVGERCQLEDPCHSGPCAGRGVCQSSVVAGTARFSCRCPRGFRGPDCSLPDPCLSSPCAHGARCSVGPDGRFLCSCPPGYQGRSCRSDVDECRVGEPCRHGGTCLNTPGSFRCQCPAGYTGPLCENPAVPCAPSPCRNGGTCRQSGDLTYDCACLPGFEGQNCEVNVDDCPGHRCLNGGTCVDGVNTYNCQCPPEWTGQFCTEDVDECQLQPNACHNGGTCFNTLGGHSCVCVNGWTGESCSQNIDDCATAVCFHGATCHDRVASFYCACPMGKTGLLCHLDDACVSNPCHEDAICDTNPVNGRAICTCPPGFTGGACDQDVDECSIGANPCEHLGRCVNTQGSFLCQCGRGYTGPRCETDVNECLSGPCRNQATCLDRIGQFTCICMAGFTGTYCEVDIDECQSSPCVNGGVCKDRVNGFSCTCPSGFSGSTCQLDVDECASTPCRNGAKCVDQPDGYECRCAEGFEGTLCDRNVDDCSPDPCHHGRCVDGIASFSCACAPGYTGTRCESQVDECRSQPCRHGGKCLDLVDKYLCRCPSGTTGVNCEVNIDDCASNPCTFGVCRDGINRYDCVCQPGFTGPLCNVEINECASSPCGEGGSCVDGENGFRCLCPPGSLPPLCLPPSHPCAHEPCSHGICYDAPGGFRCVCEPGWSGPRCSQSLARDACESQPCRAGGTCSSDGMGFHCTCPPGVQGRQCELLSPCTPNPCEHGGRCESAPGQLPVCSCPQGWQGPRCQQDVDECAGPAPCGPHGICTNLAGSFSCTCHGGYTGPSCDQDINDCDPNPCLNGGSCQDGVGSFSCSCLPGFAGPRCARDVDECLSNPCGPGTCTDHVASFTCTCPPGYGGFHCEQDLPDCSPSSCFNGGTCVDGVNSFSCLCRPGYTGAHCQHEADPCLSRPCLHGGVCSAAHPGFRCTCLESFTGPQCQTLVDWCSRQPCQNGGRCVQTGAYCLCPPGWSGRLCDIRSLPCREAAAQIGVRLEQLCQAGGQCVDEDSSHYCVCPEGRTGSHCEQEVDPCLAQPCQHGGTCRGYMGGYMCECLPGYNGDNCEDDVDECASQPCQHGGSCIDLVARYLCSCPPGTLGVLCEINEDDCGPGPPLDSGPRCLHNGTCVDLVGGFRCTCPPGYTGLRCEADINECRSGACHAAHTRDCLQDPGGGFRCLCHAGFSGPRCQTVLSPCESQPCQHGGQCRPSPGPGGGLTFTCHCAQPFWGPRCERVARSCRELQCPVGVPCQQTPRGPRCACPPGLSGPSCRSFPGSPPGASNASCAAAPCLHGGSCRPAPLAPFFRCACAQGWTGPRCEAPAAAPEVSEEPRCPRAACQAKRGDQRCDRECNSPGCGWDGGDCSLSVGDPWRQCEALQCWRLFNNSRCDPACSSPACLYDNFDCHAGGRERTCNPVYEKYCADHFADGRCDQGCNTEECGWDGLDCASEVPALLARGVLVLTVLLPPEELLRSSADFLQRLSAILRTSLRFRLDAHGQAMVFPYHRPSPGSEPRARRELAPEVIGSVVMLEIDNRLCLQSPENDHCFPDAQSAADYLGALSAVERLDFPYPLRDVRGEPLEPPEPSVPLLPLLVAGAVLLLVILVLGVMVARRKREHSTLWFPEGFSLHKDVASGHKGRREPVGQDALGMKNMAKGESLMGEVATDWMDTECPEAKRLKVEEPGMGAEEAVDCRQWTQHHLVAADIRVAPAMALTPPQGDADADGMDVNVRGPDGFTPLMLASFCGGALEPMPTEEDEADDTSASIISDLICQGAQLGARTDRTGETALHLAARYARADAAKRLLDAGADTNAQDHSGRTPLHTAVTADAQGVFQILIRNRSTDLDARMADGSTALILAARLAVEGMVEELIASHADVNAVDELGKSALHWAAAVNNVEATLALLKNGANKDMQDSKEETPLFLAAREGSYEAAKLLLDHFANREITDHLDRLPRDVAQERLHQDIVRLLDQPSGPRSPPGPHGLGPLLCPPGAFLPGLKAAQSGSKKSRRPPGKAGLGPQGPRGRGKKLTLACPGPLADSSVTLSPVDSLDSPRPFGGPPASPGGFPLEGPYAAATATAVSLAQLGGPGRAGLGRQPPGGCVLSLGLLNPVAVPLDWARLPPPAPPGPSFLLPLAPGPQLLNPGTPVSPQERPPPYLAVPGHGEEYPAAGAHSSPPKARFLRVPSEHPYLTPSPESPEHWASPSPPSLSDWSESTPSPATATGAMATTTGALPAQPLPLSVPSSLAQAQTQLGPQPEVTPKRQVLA
Experiment [10] is described as follows: small-molecule microarray binders of probe aEGFR, primary screen, biochemical, biotinylated probe, 635/667 nm fluorescence (AID 1097).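 Also: probe is a biotinylated anti-EGFR antibody binding compounds printed on slides; score combines fluorescence near 667 nm and signal to noise of each spot.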 The note with it: higher = more signal.

Torsin-1A-interacting protein 2 (Homo sapiens), sequence (Q8NFQ8 whole entry, looked up): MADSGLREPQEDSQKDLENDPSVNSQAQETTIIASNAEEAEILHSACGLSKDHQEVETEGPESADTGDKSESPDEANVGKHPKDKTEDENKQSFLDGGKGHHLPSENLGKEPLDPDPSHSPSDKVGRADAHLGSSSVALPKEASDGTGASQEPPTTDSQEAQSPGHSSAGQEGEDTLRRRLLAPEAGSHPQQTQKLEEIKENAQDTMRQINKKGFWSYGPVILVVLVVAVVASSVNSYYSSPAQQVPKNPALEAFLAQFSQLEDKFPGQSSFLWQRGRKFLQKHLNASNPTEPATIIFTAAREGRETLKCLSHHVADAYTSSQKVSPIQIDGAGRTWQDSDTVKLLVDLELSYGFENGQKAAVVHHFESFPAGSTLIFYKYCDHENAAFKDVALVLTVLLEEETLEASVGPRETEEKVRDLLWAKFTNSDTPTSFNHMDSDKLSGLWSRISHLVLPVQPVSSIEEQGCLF

Regarding `C=C(COC)C(=O)CC[C@@H](OC(=O)c1cccnc1)c1ccc(CO)o1`, the composite z-score is 1.35 in experiment [1]; 0.991 in [5]; -0.21 in experiment [7]; 0.817 in [8]; 0.574 in [9]; -0.137 in experiment [10]. In addition, the z-score in [2] is 0.692 (inactive); in [3], -0.0164 (inactive); in [4], -0.336 (inactive); in [6], 0.255 (inactive).
In the case of `CCCCC(CC)C(O)C1C=CC2C(=O)N(c3ccccc3)C(=O)C2N1Nc1ccccc1` (stereo not given), the composite z-score was 0.527 in experiment [1]; 2.94 in experiment [5]; 0.0319 in experiment [7]; -0.0087 in experiment [8]; 1.11 in experiment [9]; 0.0276 in experiment [10]. Besides, the z-score in experiment [2] was 0.549 (inactive); in [3], 0.645 (inactive); in experiment [4] it was 0.804 (inactive); in experiment [6] it was -1.54 (inactive).
As for `CO[C@H]1O[C@H](CO)[C@@H](OC(=O)Nc2ccc(Oc3ccccc3)cc2)[C@H](OC(=O)Nc2ccccc2)[C@H]1OC(=O)Nc1ccccc1`, the composite z-score in experiment [1] was 1.55; in experiment [5], 3.26; in experiment [7], 0.286; in [8], 0.7; in experiment [9], 1.13; in experiment [10], 0.13. Moreover, the z-score is 1.48 (inactive) in experiment [2], 0.613 (inactive) in [3], -1.75 (inactive) in [4] and 0.939 (inactive) in [6].
In the case of `COc1ccc([Si](C)(C)[C@H]2[C@H](CC(=O)N(CCO)Cc3ccccc3)O[C@@]3(C(=O)N(Cc4cccc(N5CCC5=O)c4)c4ccccc43)[C@@H]2C)cc1`, the composite z-score in experiment [1] was 1.39; in [5], 1.64; in experiment [7], -0.0188; in experiment [8], 0.847; in experiment [9], 0.976; in [10], -0.0334. Besides, the z-score was -0.763 (inactive) in experiment [2], -0.509 (inactive) in experiment [3], 1.16 (inactive) in [4] and 2.57 (inactive) in experiment [6].
`CC(C)c1ccc(NN2C(C(O)c3ccc(N(C)C)cc3)C=CC3C(=O)N(c4ccccc4)C(=O)C32)cc1` (stereo not given): the composite z-score is 1.56 in experiment [1]; 3.34 in [5]; 0.188 in experiment [7]; 0.109 in experiment [8]; 1.03 in experiment [9]; -0.027 in experiment [10]. Further, the z-score in experiment [2] was 0.372 (inactive); in experiment [3], 1.26 (inactive); in experiment [4], 0.197 (inactive); in experiment [6] it was -0.158 (inactive).
Turning to `C=CCC(OC(C)=O)[C@@H]1[C@@H](N(Cc2ccc(-c3ccccc3)cc2)C(=O)Cc2ccc(OC)cc2)c2cc(OCCCO)ccc2N1C(=O)c1ccc2ccccc2n1` (stereo not given in full), the composite z-score was -0.298 in experiment [1]; 1.02 in experiment [5]; 0.0171 in experiment [7]; -0.49 in experiment [8]; 0.0617 in experiment [9]; -0.0784 in experiment [10]. In addition, the z-score in [2] is -1.15 (inactive); in experiment [3], -0.832 (inactive); in [4] it was -0.551 (inactive); in experiment [6], 0.374 (inactive).
As for `COc1ccc(C(O)C2C=CC3C(=O)NC(=O)C3N2Nc2ccccn2)cc1OCc1ccccc1` (stereo not given), the composite z-score in experiment [1] is 0.301; in [5], 3.51; in [7], -0.0865; in experiment [8], 0.15; in [9], -0.192; in [10], 0.0357. For the same compound, the z-score is 0.167 (inactive) in experiment [2], 1.03 (inactive) in experiment [3], -0.269 (inactive) in [4] and -0.181 (inactive) in [6].
Consider `COCCOC(=O)N1C(=O)[C@@]2(c3cc(C#CC4=CCCCC4)ccc31)[C@H](C(=O)NC[C@H](O)c1ccccc1)[C@H]1C(=O)O[C@H](c3ccccc3)[C@H](c3ccccc3)N1[C@@H]2c1ccc(O)cc1`, for which the composite z-score in experiment [1] was determined as 1.54; in [5] it was 2.08; in [7] it was 0.0723; in [8] it was 0.829; in experiment [9], 1.06; in experiment [10], 0.0937. Further, the z-score in experiment [2] is 1 (inactive); in [3] it was 0.0198 (inactive); in experiment [4] it was 1.83 (inactive); in experiment [6], 2.13 (inactive).
On to `O=C1OCCC=C[C@H]2OC34C=CCN(Cc5ccccc5)C(=O)[C@H]3N(CCCCCO)C(=O)[C@@H]4C12` (stereo not given in full), for which the composite z-score in experiment [1] was 0.878; in experiment [5] it was 3.74; in experiment [7], -0.171; in experiment [8], -0.748; in experiment [9] it was -0.483; in experiment [10], -0.252. Further, the z-score in [2] is 1.5 (inactive); in experiment [3] it was -0.0407 (inactive); in experiment [4] it was -0.188 (inactive); in experiment [6], 1.42 (inactive).
With `O=C1C2C=CC(C(O)c3cccs3)N(Nc3ccccc3F)C2C(=O)N1c1ccccc1` (stereo not given), the composite z-score was -0.441 in experiment [1]; 3.17 in experiment [5]; 0.0166 in experiment [7]; -0.226 in [8]; 0.476 in experiment [9]; -0.11 in [10]. In addition, the z-score was -0.471 (inactive) in experiment [2], 0.915 (inactive) in experiment [3], -0.867 (inactive) in [4] and 0.153 (inactive) in experiment [6].
For `C=CC[C@@]1(C(=O)O)N=C(c2ccc(OCCCO)cc2)O[C@@H]1c1ccccc1N=[N+]=[N-]`, the composite z-score in [1] is 1.23; in experiment [5], 3.24; in experiment [7], 0.23; in experiment [8], -0.203; in experiment [9] it was -0.231; in experiment [10], -0.0225. In addition, the z-score in [2] was 0.0908 (inactive); in [3], -0.594 (inactive); in [4] it was -1.46 (inactive); in [6], 0.0672 (inactive).
`C=C(CCCC)C(=O)CC[C@H](OC(=O)c1cccnc1)c1cccc(OCCO)c1`: the composite z-score is 1.3 in experiment [1]; 1 in [5]; -0.141 in experiment [7]; 0.257 in experiment [8]; -0.139 in [9]; -0.0818 in [10]. In addition, the z-score in experiment [2] was 1.61 (inactive); in [3], -0.86 (inactive); in [4], 1.13 (inactive); in experiment [6], 0.241 (inactive).
In the case of `COC(=O)[C@@]1(Cc2ccccc2N=[N+]=[N-])COC(c2ccc(OCCCO)cc2)=N1`, the composite z-score in experiment [1] is 1.24; in experiment [5], 2.08; in experiment [7] it was 0.137; in experiment [8] it was -0.353; in experiment [9], 0.0418; in experiment [10], -0.0762. Moreover, the z-score in [2] was -1.33 (inactive); in [3], -11 (active); in [4] it was -1.99 (inactive); in experiment [6], -0.574 (inactive).
As for `COc1ccc([Si](C)(C)[C@@H]2[C@@H](CCn3cc([C@H](O)c4ccccc4)nn3)O[C@]3(C(=O)N(Cc4cccc(N5CCOC5=O)c4)c4ccccc43)[C@H]2C)cc1`, the composite z-score is -0.217 in [1]; 0.697 in experiment [5]; -0.117 in experiment [7]; -0.89 in experiment [8]; -1.29 in experiment [9]; -0.278 in [10]. The z-score is 1.56 (inactive) in experiment [2], 1.45 (inactive) in experiment [3], 3.61 (inactive) in [4] and 0.894 (inactive) in experiment [6].
With `CC=CC(O)C1C=CC2C(=O)N(c3ccccc3)C(=O)C2N1Nc1ccc(C(C)C)cc1` (stereo not given), the composite z-score is 1.53 in [1]; 3.13 in experiment [5]; 0.183 in [7]; 0.321 in experiment [8]; 1.05 in [9]; 0.14 in experiment [10]. The z-score in experiment [2] is 0.842 (inactive); in [3] it was 0.877 (inactive); in experiment [4], 1.06 (inactive); in [6], -1.71 (inactive).
